{
  "source": "the supplement of paper PMC4166925",
  "note": "± gives the standard deviation of the averaged measurements. In all, about 33,000 sequences were measured (“E-score (dimensionless, -0.5 to 0.5)”: median about -0.046, highest 2% from about 0.36 on). What follows is part of a selection rich in the highest values, with near analogues and random picks from the rest.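 Further: protein at 200 nM in PBS on universal double-stranded arrays.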",
  "data": [
    {"tested_on": "T1, SpTbr T-box DNA-binding domain (GST fusion)", "T1 sequence": "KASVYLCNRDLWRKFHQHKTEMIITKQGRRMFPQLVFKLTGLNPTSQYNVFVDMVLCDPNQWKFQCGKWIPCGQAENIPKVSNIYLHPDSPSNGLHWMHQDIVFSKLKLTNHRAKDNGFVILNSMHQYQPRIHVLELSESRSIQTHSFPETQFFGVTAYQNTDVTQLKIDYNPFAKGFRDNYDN", "test": "PBM E-score of 8-mer (E-score (dimensionless, -0.5 to 0.5)); Tbr is Tbrain of the sea star Patiria miniata (Pm) or the sea urchin Strongylocentrotus purpuratus (Sp); higher = stronger binding preference", "settings": "the construct has about 5 more residues each side", "protocol": "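Universal protein-binding microarray (Agilent AMADID 016060, 60-bp probes with a 35-bp variable region) incubated with 200 nM GST-fused Strongylocentrotus purpuratus Tbr T-box DNA-binding domain (residues 362-554) in PBS pH 7.5. Scored for every ungapped 8-mer (given with its reverse complement) as E-score (range -0.5 to 0.5; >0.45 counts as bound) and Z-score of median probe intensity. Two replicate arrays (datasets 1 and 2).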", "values": [
      {"sequence": "CTTTGCAA", "PBM E-score of 8-mer": "0.0361 ± 0.021"},
      {"sequence": "CTGTGAAC", "PBM E-score of 8-mer": "0.4126 ± 0.00049"},
      {"sequence": "AAATCGTT", "PBM E-score of 8-mer": "-0.0755 ± 0.038"},
      {"sequence": "AGGCGCGA", "PBM E-score of 8-mer": "0.471 ± 0.0037"},
      {"sequence": "GCTCGCCC", "PBM E-score of 8-mer": "-0.196 ± 0.039"},
      {"sequence": "AGTTGCGA", "PBM E-score of 8-mer": "0.3999 ± 0.00081"},
      {"sequence": "TGTTTCAA", "PBM E-score of 8-mer": "-0.0693 ± 0.047"},
      {"sequence": "AGTGAGGA", "PBM E-score of 8-mer": "0.246 ± 0.028"},
      {"sequence": "AGGCGTCA", "PBM E-score of 8-mer": "0.41 ± 0.005"},
      {"sequence": "CAACACCC", "PBM E-score of 8-mer": "0.433 ± 0.012"},
      {"sequence": "CGAGAGTA", "PBM E-score of 8-mer": "0.0304 ± 0.018"},
      {"sequence": "CGCACTGC", "PBM E-score of 8-mer": "0.104 ± 0.0094"},
      {"sequence": "GCTCGCCA", "PBM E-score of 8-mer": "0.231 ± 0.017"},
      {"sequence": "CCGCTCTC", "PBM E-score of 8-mer": "-0.00942 ± 0.013"},
      {"sequence": "ACCACAAT", "PBM E-score of 8-mer": "-0.0442 ± 0.058"},
      {"sequence": "CCAGTATC", "PBM E-score of 8-mer": "-0.199 ± 0.063"},
      {"sequence": "CACACTGC", "PBM E-score of 8-mer": "0.175 ± 0.0027"},
      {"sequence": "CTGAGGAC", "PBM E-score of 8-mer": "0.0509 ± 0.03"},
      {"sequence": "CTGCGATC", "PBM E-score of 8-mer": "0.106 ± 0.1"},
      {"sequence": "CACGTGTC", "PBM E-score of 8-mer": "0.391 ± 0.014"},
      {"sequence": "CCTCGCGA", "PBM E-score of 8-mer": "0.306 ± 0.0057"},
      {"sequence": "ACGCCTCA", "PBM E-score of 8-mer": "0.331 ± 0.01"},
      {"sequence": "ATTCTCAA", "PBM E-score of 8-mer": "0.138 ± 0.062"},
      {"sequence": "ACACCCTG", "PBM E-score of 8-mer": "0.415 ± 0.024"},
      {"sequence": "CCATGGCG", "PBM E-score of 8-mer": "-0.204 ± 0.015"},
      {"sequence": "AAGGCACA", "PBM E-score of 8-mer": "-0.16 ± 0.04"},
      {"sequence": "ATAACGCC", "PBM E-score of 8-mer": "0.28 ± 0.032"},
      {"sequence": "CCATGGAG", "PBM E-score of 8-mer": "-0.231 ± 0.015"},
      {"sequence": "ATAACCGA", "PBM E-score of 8-mer": "-0.206 ± 0.066"},
      {"sequence": "GAGCGCGA", "PBM E-score of 8-mer": "0.279 ± 0.053"},
      {"sequence": "GGCGACAC", "PBM E-score of 8-mer": "0.381 ± 0.0043"},
      {"sequence": "ACACCTAG", "PBM E-score of 8-mer": "0.444 ± 0.0087"},
      {"sequence": "AACCTGTC", "PBM E-score of 8-mer": "0.248 ± 0.011"},
      {"sequence": "GGTTCATA", "PBM E-score of 8-mer": "-0.0395 ± 0.039"},
      {"sequence": "GCGAGATA", "PBM E-score of 8-mer": "0.105 ± 0.0039"},
      {"sequence": "CAGCTACG", "PBM E-score of 8-mer": "-0.036 ± 0.0027"},
      {"sequence": "ATGTCATA", "PBM E-score of 8-mer": "-0.202 ± 0.0053"},
      {"sequence": "GGTGAGAC", "PBM E-score of 8-mer": "0.3819 ± 0.0012"},
      {"sequence": "GCACCTGA", "PBM E-score of 8-mer": "0.386 ± 0.0077"},
      {"sequence": "GGTGTCTA", "PBM E-score of 8-mer": "0.292 ± 0.0045"},
      {"sequence": "AGAAGACT", "PBM E-score of 8-mer": "-0.285 ± 0.046"},
      {"sequence": "ACTTCAAT", "PBM E-score of 8-mer": "-0.0527 ± 0.032"},
      {"sequence": "ACATCCAG", "PBM E-score of 8-mer": "0.11 ± 0.03"},
      {"sequence": "AGACTCGA", "PBM E-score of 8-mer": "-0.158 ± 0.006"},
      {"sequence": "AGAGCAAT", "PBM E-score of 8-mer": "-0.132 ± 0.0051"},
      {"sequence": "AGTGTCGG", "PBM E-score of 8-mer": "0.36 ± 0.015"},
      {"sequence": "CGTTGTTA", "PBM E-score of 8-mer": "0.142 ± 0.034"},
      {"sequence": "GGCTGTCA", "PBM E-score of 8-mer": "0.172 ± 0.051"},
      {"sequence": "AAACTACA", "PBM E-score of 8-mer": "0.014 ± 0.14"},
      {"sequence": "AGAAGGTC", "PBM E-score of 8-mer": "-0.2756 ± 0.0017"},
      {"sequence": "GAAGGTGA", "PBM E-score of 8-mer": "0.348 ± 0.035"},
      {"sequence": "CCCACTTC", "PBM E-score of 8-mer": "0.171 ± 0.018"},
      {"sequence": "CACGTTGC", "PBM E-score of 8-mer": "0.101 ± 0.025"},
      {"sequence": "ACGCGAAA", "PBM E-score of 8-mer": "0.138 ± 0.018"},
      {"sequence": "ACGACAAC", "PBM E-score of 8-mer": "0.2279 ± 0.0012"},
      {"sequence": "ATCGCAAC", "PBM E-score of 8-mer": "0.232 ± 0.0099"},
      {"sequence": "CATCGATA", "PBM E-score of 8-mer": "-0.00022 ± 0.06"},
      {"sequence": "GATATGCA", "PBM E-score of 8-mer": "0.00558 ± 0.032"},
      {"sequence": "GGTGTAAC", "PBM E-score of 8-mer": "0.349 ± 0.014"},
      {"sequence": "ACGCATGG", "PBM E-score of 8-mer": "-0.144 ± 0.018"},
      {"sequence": "ATTCGCGC", "PBM E-score of 8-mer": "0.387 ± 0.012"},
      {"sequence": "CGCAATTC", "PBM E-score of 8-mer": "0.169 ± 0.0051"},
      {"sequence": "ACGTCCTA", "PBM E-score of 8-mer": "-0.17 ± 0.032"},
      {"sequence": "GGTGTTGA", "PBM E-score of 8-mer": "0.4631 ± 0.0038"},
      {"sequence": "CCACCAGG", "PBM E-score of 8-mer": "-0.177 ± 0.03"},
      {"sequence": "GCTAGCAC", "PBM E-score of 8-mer": "0.2678 ± 0.0018"},
      {"sequence": "CGTGAGAA", "PBM E-score of 8-mer": "0.347 ± 0.016"},
      {"sequence": "GTCCACAA", "PBM E-score of 8-mer": "0.153 ± 0.039"},
      {"sequence": "CACGTGAC", "PBM E-score of 8-mer": "0.286 ± 0.042"},
      {"sequence": "CGTAGCCA", "PBM E-score of 8-mer": "-0.196 ± 0.073"},
      {"sequence": "AATAGCAT", "PBM E-score of 8-mer": "-0.0159 ± 0.004"},
      {"sequence": "CCGCGAGA", "PBM E-score of 8-mer": "0.224 ± 0.037"},
      {"sequence": "TCACTTCA", "PBM E-score of 8-mer": "0.151 ± 0.018"},
      {"sequence": "GTCAAGGA", "PBM E-score of 8-mer": "-0.0692 ± 0.085"},
      {"sequence": "ACTAAATA", "PBM E-score of 8-mer": "-0.131 ± 0.019"},
      {"sequence": "TATGTACA", "PBM E-score of 8-mer": "-0.174 ± 0.083"},
      {"sequence": "AGTGCCAA", "PBM E-score of 8-mer": "0.359 ± 0.0081"},
      {"sequence": "ACTAACAC", "PBM E-score of 8-mer": "0.402 ± 0.0071"},
      {"sequence": "GACCTTCA", "PBM E-score of 8-mer": "-0.0627 ± 0.081"},
      {"sequence": "AGGTGACC", "PBM E-score of 8-mer": "0.151 ± 0.0043"},
      {"sequence": "GACGCCCA", "PBM E-score of 8-mer": "-0.0155 ± 0.091"},
      {"sequence": "AGTGAGAT", "PBM E-score of 8-mer": "0.287 ± 0.033"},
      {"sequence": "GAATCGTA", "PBM E-score of 8-mer": "-0.0254 ± 0.00061"},
      {"sequence": "CCACCCGC", "PBM E-score of 8-mer": "0.105 ± 0.028"},
      {"sequence": "AGACCCAC", "PBM E-score of 8-mer": "0.0705 ± 0.1"},
      {"sequence": "ATCTTCAC", "PBM E-score of 8-mer": "0.267 ± 0.02"}
    ]}
  ]
}
